Laboratory results: paper PMC7826789 (International Journal of Molecular Sciences, 2021)

What was measured:
Details in all cases: Compound Concentration (nM):1000
EGFR(G719S) = test system: EGFR(G719S)
[1] = test system: EGFR(L747-E749del, A750P)
[2] = test system: EGFR(L747-S752del, P753S)
EGFR(L747-T751del,Sins) = test system: EGFR(L747-T751del,Sins)
EGFR(L858R) = test system: EGFR(L858R)
EGFR(L858R,T790M) = test system: EGFR(L858R,T790M)
EGFR(L861Q) = test system: EGFR(L861Q)
EGFR(S752-I759del) = test system: EGFR(S752-I759del)
EGFR(T790M) = test system: EGFR(T790M)
EGFR = test system: EGFR
EIF2AK1 = test system: EIF2AK1
EPHA1 = test system: EPHA1
EPHA2 = test system: EPHA2
EPHA3 = test system: EPHA3
EPHA4 = test system: EPHA4
EPHA5 = test system: EPHA5
EPHA6 = test system: EPHA6
EPHA7 = test system: EPHA7
EPHA8 = test system: EPHA8
EPHB1 = test system: EPHB1
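Also: KINOMEscan scanMAX binding as percent activity remaining versus control; lower means stronger binding.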

Row | SMILES | Percent Control (EGFR(G719S)) | Percent Control [1] | Percent Control [2] | Percent Control (EGFR(L747-T751del,Sins)) | Percent Control (EGFR(L858R)) | Percent Control (EGFR(L858R,T790M)) | Percent Control (EGFR(L861Q)) | Percent Control (EGFR(S752-I759del)) | Percent Control (EGFR(T790M)) | Percent Control (EGFR) | Percent Control (EIF2AK1) | Percent Control (EPHA1) | Percent Control (EPHA2) | Percent Control (EPHA3) | Percent Control (EPHA4) | Percent Control (EPHA5) | Percent Control (EPHA6) | Percent Control (EPHA7) | Percent Control (EPHA8) | Percent Control (EPHB1)
1 | COc1cccc(-n2ncc3c(N/N=C/c4ccncc4)ncnc32)c1 [GW784752X] | 59% | 96% | 81% | 100% | 75% | 96% | 77% | 87% | 100% | 75% | 100% | 87% | 100% | 100% | 98% | 100% | 100% | 100% | 100% | 100%
2 | NS(=O)(=O)c1ccc(Nc2ncc(-c3ccccc3)o2)cc1 [GW572399X] | 100% | 68% | 100% | 100% | 88% | 96% | 100% | 100% | 92% | 88% | 100% | 100% | 100% | 100% | 97% | 100% | 100% | 84% | 81% | 91%
3 | COc1cccc(-c2c[nH]c3c(N/N=C/c4ccncc4)ncnc23)c1 [GW814408X] | 32% | 18% | 16% | 35% | 23% | 30% | 41% | 41% | 53% | 30% | 100% | 100% | 96% | 93% | 100% | 100% | 100% | 91% | 79% | 81%
4 | COC(=O)Nc1nc2ccc(Oc3ccc(NC(=O)Nc4cc(C(F)(F)F)ccc4F)cc3)cc2s1.Cl [GW693917A] | 83% | 86% | 95% | 100% | 78% | 95% | 100% | 100% | 68% | 90% | 100% | 19% | 14% | 9.9% | 12% | 52% | 11% | 16% | 0.5% | 31%
5 | O=C(Nc1n[nH]c2nc(-c3ccc(O)cc3)c(Br)cc12)C1CC1 [SB-725317] | 100% | 76% | 99% | 100% | 96% | 100% | 100% | 82% | 96% | 100% | 14% | 82% | 100% | 85% | 86% | 100% | 100% | 100% | 100% | 100%
6 | Cl.O=C(Nc1ccc(Oc2ccc3[nH]c(NC(=O)c4ccco4)nc3c2)cc1)Nc1cc(C(F)(F)F)ccc1F [GW683134A] | 92% | 69% | 78% | 100% | 91% | 100% | 89% | 97% | 84% | 92% | 100% | 20% | 15% | 58% | 14% | 53% | 35% | 17% | 1.1% | 39%
7 | CN1CCN(C(=O)c2ccc(NC(=O)Nc3ccc(N(C)c4ccnc(Nc5ccc(CS(C)(=O)=O)cc5)n4)cc3)cc2)CC1.Cl [GW830263A] | 100% | 99% | 78% | 100% | 92% | 55% | 92% | 100% | 54% | 100% | 100% | 56% | 85% | 79% | 85% | 99% | 76% | 92% | 89% | 87%
8 | NS(=O)(=O)c1ccc(N/N=C2\C(=O)Nc3ccc(C(=O)NCc4ccncc4)cc32)cc1 [GW300657X] | 97% | 100% | 90% | 81% | 94% | 100% | 91% | 98% | 100% | 93% | 100% | 100% | 89% | 100% | 88% | 94% | 100% | 100% | 99% | 100%
9 | C/C(Nc1ccc(S(N)(=O)=O)cc1)=C1/C(=O)Nc2ccccc21 [GW335962X] | 63% | 93% | 82% | 100% | 100% | 95% | 68% | 100% | 74% | 100% | 100% | 100% | 98% | 100% | 92% | 100% | 85% | 100% | 100% | 100%
10 | CN(C)CCNC(=O)Nc1ccc(N(C)c2ccnc(Nc3ccc(CS(C)(=O)=O)cc3)n2)cc1.Cl [GW830900A] | 97% | 73% | 79% | 100% | 83% | 60% | 100% | 100% | 64% | 95% | 88% | 76% | 89% | 85% | 100% | 90% | 100% | 81% | 78% | 78%
11 | COc1cc(C=NNc2ncnc3c2cnn3-c2ccccc2)ccc1O [GW513184X] | 44% | 46% | 33% | 64% | 96% | 76% | 62% | 64% | 82% | 100% | 100% | 100% | 100% | 100% | 100% | 83% | 100% | 90% | 94% | 99%
12 | COc1cc2ncn(-c3cc(O[C@H](C)c4ccccc4Cl)c(C(N)=O)s3)c2cc1OC [GSK237701A] | 69% | 100% | 86% | 87% | 100% | 79% | 97% | 100% | 75% | 100% | 92% | 100% | 100% | 100% | 72% | 100% | 83% | 88% | 89% | 81%
13 | COc1cc2ncnc(Nc3ccc4c(cnn4Cc4ccccc4)c3)c2cc1OC.Cl [GW282449A] | 1.4% | 11% | 3.4% | 5.2% | 0.9% | 78% | 0% | 78% | 7.2% | 4.4% | 100% | 100% | 100% | 100% | 100% | 100% | 100% | 100% | 100% | 100%
14 | COc1ccc2c(-c3ccnc(Nc4cccc(OC(F)(F)F)c4)n3)cnn2n1 [GW810372X] | 73% | 100% | 98% | 100% | 100% | 100% | 75% | 100% | 82% | 100% | 100% | 64% | 91% | 100% | 86% | 100% | 100% | 100% | 100% | 100%
15 | NS(=O)(=O)c1ccc(N/N=C2\C(=O)Nc3ccc(Cl)cc32)cc1 [GW280670X] | 100% | 100% | 100% | 100% | 100% | 100% | 87% | 87% | 100% | 100% | 100% | 100% | 100% | 100% | 96% | 100% | 100% | 100% | 100% | 100%
16 | Cl.O=C(O[C@H]1CN[C@H](C#Cc2cc3ncnc(Nc4ccc5c(cnn5Cc5ccccc5)c4)c3s2)C1)N1CCOCC1 [GSK200398A] | 2% | 66% | 20% | 24% | 9.2% | 87% | 0.3% | 3.1% | 44% | 25% | 100% | 87% | 96% | 94% | 96% | 100% | 95% | 100% | 100% | 100%
17 | COc1cc(N2CCN(C(C)C)CC2)ccc1Nc1nc(Nc2ccc(F)cc2C(=O)NC[C@@H](O)CO)c2cc[nH]c2n1 [GSK1392956A] | 87% | 83% | 71% | 94% | 73% | 7.6% | 60% | 86% | 4.4% | 76% | 100% | 91% | 94% | 70% | 100% | 100% | 72% | 100% | 100% | 100%
18 | COc1cc(/C=N/Nc2ncnc3[nH]ncc23)ccc1O [GW578748X] | 62% | 78% | 100% | 78% | 90% | 72% | 64% | 86% | 48% | 75% | 100% | 92% | 96% | 58% | 74% | 90% | 100% | 100% | 100% | 100%
19 | COc1ccc2cc(-c3c(-c4ccncc4)nc(-c4ccc(S(C)(=O)=O)cc4C)n3C)ccc2c1 [SB-633825] | 84% | 78% | 70% | 70% | 63% | 38% | 41% | 93% | 40% | 74% | 91% | 89% | 76% | 90% | 66% | 99% | 63% | 48% | 69% | 64%
20 | CC1=C(C(=O)Nc2ccc3[nH]ncc3c2)C(c2ccc(Cl)c(Cl)c2)CC(=O)N1 (centres unmarked) [GSK299115A] | 100% | 100% | 97% | 100% | 100% | 65% | 86% | 89% | 77% | 100% | 100% | 100% | 98% | 86% | 96% | 95% | 100% | 100% | 100% | 74%
21 | Cl.c1ccc(Cc2nc3ccc(Nc4ncnc5ccccc45)cc3[nH]2)cc1 [GR269666A] | 0.6% | 41% | 70% | 37% | 36% | 100% | 9.8% | 71% | 100% | 5% | 100% | 100% | 100% | 100% | 100% | 100% | 100% | 100% | 100% | 100%
22 | CC1=C(C(=O)Nc2ccc3[nH]ncc3c2)C(c2ccc3ccccc3c2)CC(=O)N1 (centres unmarked) [GSK270822A] | 100% | 100% | 100% | 100% | 100% | 55% | 83% | 100% | 56% | 100% | 87% | 93% | 88% | 85% | 82% | 100% | 90% | 98% | 99% | 99%
